The values that follow come from PubChem BioAssay (NCATS).

Structures are written as SMILES. Several values for one entry are separate records, joined by “and”; a condition that tells them apart may be missing. Equal entries are not always repeated. Inconclusive results are not listed. The source holds several records for some structures; these can differ, active in one and inactive in another. Activity calls are given as the source filed them. Calls follow the shape of the dose curve; as a rule, active = well fitted curve in the direction sought with a large enough effect; inconclusive = small, poorly fitted or top-dose-only effect, or another doubt; inactive = no such curve, though single readings can be large; an effect the other way counts as inactive or inconclusive.

A short description of assay [1]: Viability qHTS for spleen associated tyrosine kinase inhibitor (SYKi) drug resistant MV4-11 cells (AID 1963824). Also: nearly all actives have a fitted effect of over 35% in size. In a few lines: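 SYK inhibitor-resistant MV4-11 AML cells, 500 per well, added to predispensed compounds and incubated 72 hr at 37 C, 5% CO2. Viability measured by CellTiter-Glo luminescence after 10 min at room temperature.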
The nature of assay [2]: Quantitative highthroughput screen to assess conditional lethalithy of NOMO1 cells grown in RPMI1640 with untreated serum (RPMI+s) (AID 1963876). Also: nearly all actives have a fitted effect of over 35% in size.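 As to Viability: 100% = DMSO wells and 0% = empty wells without cells.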 The method, boiled down:
(§1)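 Each medium arm—HPLM with 10% dialyzed FBS, or RPMI1640 with 5 mM glucose and 10% untreated or dialyzed FBS—was screened against an 11-point, 3-fold compound titration for 48 h at 37 °C, with CellTiter-Glo luminescence as endpoint.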

Assay [3] can be described thus: Quantitative highthroughput screen to assess conditional lethalithy of NOMO1 cells grown in RPMI1640 with dialyzed fetal bovine serum (RPMI+ds) (AID 1963877). Also: nearly all actives have a fitted effect of over 30% in size.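 As to Viability: series mostly up to about 46 µM; 100% = DMSO control wells and 0% = empty wells.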 In a few lines:
as §1

Assay [4] can be described thus: Quantitative highthroughput screen to assess conditional lethalithy of NOMO1 cells grown in Human Plasma-Like Medium with dialyzed fetal bovine serum (HPLM+ds) (AID 1963878). Also: nearly all actives have a fitted effect of over 35% in size.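 As to Viability: 100% = DMSO wells and 0% = empty wells on each plate.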 The method, boiled down: as §1
The nature of assay [5]: Quantitative highthroughput screen to assess conditional lethalithy of P12 Ichikawa cells grown in Human Plasma-Like Medium with dialyzed fetal bovine serum (HPLM+ds) (AID 1963879). Also: nearly all actives have a fitted effect of over 35% in size. As to Viability: series mostly up to about 46 µM. To be noted: Potency: viability. In a few lines:
as §1

A short description of assay [6]: Quantitative highthroughput screen to assess conditional lethalithy of P12 Ichikawa cells grown in RPMI1640 with untreated serum (RPMI+s) (AID 1963881). Also: nearly all actives have a fitted effect of over 35% in size.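 As to Viability: series mostly up to about 46 µM; 100% = DMSO wells and 0% = empty wells without cells.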 Particulars: Potency: viability. In a few lines:
as §1

Assay [7] in a line: Quantitative highthroughput screen to assess conditional lethalithy of SEM cells grown in Human Plasma-Like Medium with dialyzed fetal bovine serum (HPLM+ds) (AID 1963882). Also: nearly all actives have a fitted effect of over 35% in size. As to Viability: series mostly up to about 46 µM. In a few lines:
as §1

The nature of assay [8]: Quantitative highthroughput screen to assess conditional lethalithy of SEM cells grown in RPMI1640 with unreated serum (RPMI+s) (AID 1963883). Also: nearly all actives have a fitted effect of over 35% in size.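 As to Viability: 100% = DMSO wells and 0% = empty wells without cells.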 In a few lines:
as §1

Assay [9] is described as follows: Quantitative highthroughput screen to assess conditional lethalithy of SEM cells grown in RPMI1640 with dialyzed fetal bovine serum (RPMI+ds) (AID 1963884). Also: nearly all actives have a fitted effect of over 35% in size.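 As to Viability: series mostly up to about 46 µM; 100% = DMSO control wells and 0% = empty wells without cells.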 The method, boiled down:
as §1

A short description of assay [10]: Quantitative highthroughput screen to assess conditional lethalithy of P12 Ichikawa cells grown in RPMI1640 with dialyzed fetal bovine serum (RPMI+ds) (AID 1963880). Also: nearly all actives have a fitted effect of over 35% in size.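 As to Viability: 100% = DMSO wells and 0% = empty wells on each plate.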 To be noted: Potency: P12-Ichikawa viability. The method, boiled down: as §1
A short description of assay [11]: Cellular viability qHTS for adrenocortical cancer (ACC) cell line SW-13 (AID 1963989). Also: nearly all actives have a fitted effect of over 65% in size.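 As to activity (max response): cells grown in serum-free medium with ITS supplement; % is scaled to controls: 0 for no effect and ±100 for the full control effect.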 To be noted: SW-13 ACC cells viability, CellTiter-Glo, 48 h; activity (max response): stronger effect = lower value. In a few lines: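 Here, serum-free SW-13 cultures were dosed up to 46 uM. Following 48 h, ATP-dependent luminescence (CellTiter-Glo) reported viable cells, and logistic modeling produced IC50 values.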
In general terms: Quantitative high-throughput screening tests each substance at several concentrations.

Assay [12] can be described thus: Cellular viability qHTS for adrenocortical cancer (ACC) cell line NCI-H295R (AID 1963990). Also: nearly all actives have a fitted effect of over 60% in size. In a few lines:
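Viability of NCI-H295R after 48 h of treatment (final up to 46 uM) measured through cellular ATP luminescence.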
Potency is read from the fitted curve at half-maximal effect.

Take `C[C@@H](NC(=O)c1ncnc(N)c1Cl)c1ncc(C(=O)Nc2cc(C(F)(F)F)c(Cl)cn2)s1`: the Potency in assay [1] and in [4] was 16.6 µM (active) throughout. The Potency entry in assay [2], in assay [3], in assay [5], in assay [6], in assay [7] and in assay [8] was “inactive” each time. Further, the Potency result in assay [9] was “inactive”.

Take `Oc1cccc(-c2nc(N3CCOCC3)c3oc4ncccc4c3n2)c1`: the Potency in assay [1] is 0.525 µM (active); in assay [7] it was 15.2 µM (active); in assay [8], 1.91 µM (active); in assay [9], 7.62 µM (active). Moreover, the Potency result in assay [2], in assay [3], in [4], in [10] and in assay [6] was “inactive” in each case.

On to `CO[C@H]1C=CO[C@@]2(C)Oc3c(C)c(O)c4c(O)c(c5c(c4c3C2=O)NC2(CCN(CC(C)C)CC2)N=5)=NC(=O)C(C)=CC=C[C@H](C)[C@H](O)[C@@H](C)[C@@H](O)[C@@H](C)[C@H](OC(C)=O)[C@H]1C`, for which, in [1], the Potency is 18.4 µM (active). The Potency entry in assay [2], in assay [3], in [4], in [10], in assay [6] and in assay [7] was “inactive” each time. Moreover, the Potency entry in assay [8] and in [9] was “inactive” in each case.

As for `COC(=O)N[C@H](C(=O)N[C@@H](Cc1ccccc1)[C@@H](O)CN(Cc1ccc(-c2ccccn2)cc1)NC(=O)[C@@H](NC(=O)OC)C(C)(C)C)C(C)(C)C`, the Potency entry in assay [1], in assay [2], in [3], in [4], in [10] and in assay [6] was “inactive” throughout. The Potency entry in assay [7], in assay [8], in [9] and in assay [12] was “inactive” throughout. The activity (max response) in assay [11] is -5.43% (inactive).

In the case of `CC(C)OC(=O)C1=CN(C(=O)c2ccc(F)c(F)c2)CC(C)(C)c2c1[nH]c1ccccc21`, the Potency in assay [1] was 13.2 µM (active). For the same compound, the Potency result in [2], in assay [3], in [4], in [10], in assay [6] and in assay [7] was “inactive” each time. In addition, the Potency entry in assay [8], in [9] and in [12] was “inactive” throughout. Besides, in [11], the activity (max response) was -5.24% (inactive).

Take `Cc1cccc(-c2nn(C(=S)Nc3ccccc3)cc2-c2ccnc3ccccc23)n1`: the Potency in assay [1] is 18.6 µM (active). In addition, the Potency result in assay [2], in [3], in assay [4], in assay [6], in assay [7] and in assay [12] was “inactive” in each case.

As for `Clc1ccc(Nc2nnc(Cc3ccncc3)c3ccccc23)cc1`, the Potency in assay [1] was 10.6 µM (active). The Potency entry in [2], in assay [3], in [4], in assay [5] and in assay [6] was “inactive” in each case.

`NC(=O)c1ccc(-c2nc(-c3ccc4c(c3)OCO4)c(-c3ccccn3)[nH]2)cc1`: the Potency in assay [1] is 11.6 µM (active). The Potency result in assay [2], in [3], in assay [4], in assay [5], in assay [10] and in assay [7] was “inactive” in each case. For the same compound, the Potency entry in assay [9] and in assay [12] was “inactive” in each case. Moreover, the activity (max response) in assay [11] is -5.02% (inactive).

On to `N[C@H](CSC(c1ccccc1)(c1ccccc1)c1ccccc1)C(=O)O`, for which the Potency is 14.8 µM (active) in assay [1], 16.6 µM (active) in assay [7] and 13.2 µM (active) in assay [9]. Besides, the Potency result in assay [2], in [3], in assay [4], in assay [5], in assay [10] and in assay [12] was “inactive” throughout. The activity (max response) in [11] is -17.5% (inactive).

On to `CCOC(=O)N1CCC(=C2c3ccc(Cl)cc3CCc3cccnc32)CC1`, for which the Potency was 8.41 µM (active) in assay [1], 11.8 µM (active) in assay [9] and 4.61 µM (active) in assay [11]. The Potency entry in assay [2], in [3], in assay [4], in [5], in [10] and in [7] was “inactive” in each case. Moreover, in assay [8], the Potency result is “inactive”.

Consider `COc1ccc(-c2ccc3c(N4CCOCC4)nc(N4C[C@@H](C)O[C@@H](C)C4)nc3n2)cc1CO`, for which the Potency was 1.32 µM (active) in [1]; 2.96 µM (active) in assay [2]; 4.69 µM (active) in assay [3]; 1.32 µM (active) in assay [4]; 1.87 µM (active) in assay [10]; 1.05 µM (active) in [6]. Further, the Potency in [7] is 1.48 µM (active); in assay [8], 1.87 µM (active); in [9] it was 2.64 µM (active); in assay [12], 0.631 µM (active).

Consider `O=C(Nc1cc(Cl)cc2c1[nH]c1cnccc12)c1cccnc1`, for which, in assay [1], the Potency was 3.55 µM (active). The Potency result in assay [2], in assay [3], in [4], in assay [5], in assay [10] and in assay [12] was “inactive” in each case. The activity (max response) in [11] was 7.23% (inactive).

As for `COc1ccc(Cc2ccc(NC(N)=O)cc2)cc1-c1cccc(Cl)c1`, the values for the Potency in assay [1] and in assay [12] were 18.6 µM (active) and 28.2 µM (active), respectively. The Potency result in assay [2], in assay [3], in [4], in assay [5], in assay [10] and in assay [6] was “inactive” throughout. For the same compound, the Potency result in assay [8] was “inactive”.

With `COc1cc(C(C)C)c(Oc2cnc(NC(CO)CO)nc2N)cc1I`, in [1], the Potency is 14.8 µM (active). In addition, the Potency entry in assay [2], in assay [3], in assay [4], in assay [5], in [6] and in [7] was “inactive” throughout. Further, the Potency entry in assay [12] was “inactive”. The activity (max response) in assay [11] is -4% (inactive).

For `O=C(O)C1=CC(O)C(O)[C@H](O)C1` (some centres undefined), the Potency result in assay [1], in assay [2], in [3], in [4], in assay [7] and in assay [8] was “inactive” in each case. In addition, the Potency result in assay [9] and in assay [12] was “inactive” throughout. For the same compound, the activity (max response) in assay [11] was -8.83% (inactive).

As to `Cc1ccc(C)c(OCCCC(C)(C)C(=O)O)c1`, in [1], the Potency entry was “inactive and 14.8 µM (active)”. Besides, the Potency result in [2], in assay [3], in [4], in assay [5], in [10] and in assay [7] was “inactive” throughout. The Potency result in assay [9] and in assay [12] was “inactive” throughout. Moreover, the activity (max response) in assay [11] is 2.23% (inactive) and -5.29% (inactive).

As for `CNCCN(C)Cc1cn[nH]c1-c1ccc(OC2CC(OCCC3CCOCC3)C2)cc1` (centres undefined), the Potency in assay [1] is 14.8 µM (active). Further, the Potency result in assay [2], in assay [3], in assay [4], in [10], in assay [6] and in [12] was “inactive” in each case.

As to `CC(=O)SCC(Cc1ccccc1)C(=O)NCC(=O)OCc1ccccc1` (centres undefined), the Potency is 20.9 µM (active) in assay [1]; 6.62 µM (active) in [2]; 6.62 µM (active) in [3]; 5.9 µM (active) in [4]; 18.7 µM (active) in assay [5]. For the same compound, the Potency result in [7], in [8], in [9] and in assay [12] was “inactive” in each case. In addition, the activity (max response) in [11] is -5.9% (inactive).
